M1 PAM parental: counter-screen for M1 PAMs: effect in parental CHO-K1 cells; activation, % at 3 µM; ATP EC20, Fluo-8 calcium fluorescence; 0% at ATP EC20, 100% at ATP max; 0.02% of 360,000 active; AID 602247;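 active means activation above the run cutoff, the mean activation of all test compounds plus 3 SD, cut at about 40% in these data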;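 further: peak over basal fluorescence ratio in a 140 s read after ATP addition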
M1 ag parental: nonselective activator or artifact in parental CHO-K1 cells; AID 602248; activation, % at 3 µM; Fluo-8 calcium fluorescence; scaled to maximal ATP response, vehicle zero; 0.48% of 360,000 active; in the data active means activation above about 15%;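 further: untransfected CHO-K1 host cells lacking M1 receptor as counterscreen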
CHRM1 PAM: positive allosteric modulators of human M1 muscarinic receptor. 0.088% of 360,000 active. P11229. CHO-K1 hM1, Fluo-8 calcium fluorescence, ACh EC20; 0% = ACh EC20, 100% = maximal ACh. activation, % at 3 µM; in the data active means activation above about 19%, passing the limit was not always enough
Target sequence (P11229 whole entry, looked up): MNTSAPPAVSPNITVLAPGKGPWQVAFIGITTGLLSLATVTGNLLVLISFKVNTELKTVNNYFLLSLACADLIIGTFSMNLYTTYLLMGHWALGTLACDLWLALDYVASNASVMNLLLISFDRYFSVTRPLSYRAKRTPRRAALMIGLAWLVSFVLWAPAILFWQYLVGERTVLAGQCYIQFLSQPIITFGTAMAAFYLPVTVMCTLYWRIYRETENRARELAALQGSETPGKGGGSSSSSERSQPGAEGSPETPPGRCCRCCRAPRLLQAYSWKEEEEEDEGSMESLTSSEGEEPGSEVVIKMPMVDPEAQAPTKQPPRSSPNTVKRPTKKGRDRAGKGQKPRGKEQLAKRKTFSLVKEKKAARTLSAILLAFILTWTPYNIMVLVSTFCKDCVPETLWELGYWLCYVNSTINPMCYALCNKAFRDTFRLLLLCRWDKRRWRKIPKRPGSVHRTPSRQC
CHRM1 antagonist: blocks human M1 muscarinic receptor; 1.3% of 360,000 active; AID 588852; inhibition, % at 3 µM; CHO-K1 hM1, Fluo-8 calcium fluorescence, ACh EC80 antagonist; P11229;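 active means percent inhibition above its own plate's cutoff, namely the mean of that plate's compound wells plus 3 SD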;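 further: peak over basal fluorescence ratio during 140 s after agonist addition; 0% = ACh EC80 plus DMSO and 100% = DMSO alone without agonist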
CHRM1 agonist: activates human CHRM1 receptor; CHO-K1 hM1, Fluo-8 calcium fluorescence, agonist mode; 0% DMSO, 100% acetylcholine EC100; activation, % at 3 µM; 0.33% of 360,000 active; AID 588814;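 active means activation above the run's mean compound activation plus 3 SD, cut at about 16% in these data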;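 further: peak over basal fluorescence ratio within a 140 s kinetic read after compound addition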
CHO-K1 Ca antag: counter-screen for M1 antagonists: effect in parental CHO-K1 cells | ATP-induced calcium, Fluo-8 fluorescence | inhibition, % at 3 µM | 0.6% of 360,000 active | AID 602250;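 active means inhibition above a per-plate cutoff, the plate's mean sample inhibition plus 3 SD, cut at about 24% in these data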;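 further: 0% = DMSO plus EC80 ATP and 100% = DMSO alone without ATP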
An asterisk follows results filed as active. A selection: hits, their analogues and other compounds. The true share with any hit is near 2.3%.

`COc1ccc(NC(=O)COc2cccc3c2CCNC3=O)cc1` gave M1 PAM parental 2, M1 ag parental 1, CHRM1 PAM 3, CHRM1 antagonist -1, CHRM1 agonist -3 and CHO-K1 Ca antag 4.
Screening Cc1ccccc1OCc1n(CC(=O)OC2CC(C)CCC2C(C)C)c2ccccc2[n+]1C (stereo not given) returned M1 PAM parental 4, M1 ag parental 1, CHRM1 PAM -33, CHRM1 antagonist 44*, CHRM1 agonist -13 and CHO-K1 Ca antag 10.
`COCc1cc(C)nc2sc3c(=O)n(Cc4ccco4)nnc3c12` gave M1 PAM parental -2, M1 ag parental 0, CHRM1 PAM 13, CHRM1 antagonist -12, CHRM1 agonist -1 and CHO-K1 Ca antag 26*.
`COc1ccc(OC)c(C(=O)NC(CC(N)=O)c2ccc(N3CCCCCC3)c([N+](=O)[O-])c2)c1` (stereo not given) gave M1 PAM parental -11, M1 ag parental 0, CHRM1 PAM 0, CHRM1 antagonist 5, CHRM1 agonist -3 and CHO-K1 Ca antag -4.
O=C(Nc1ccc(OC(F)(F)F)cc1)C1CCCN(C(=O)c2ccc(Cl)cc2)C1 (stereo not given) was read as M1 PAM parental -14, M1 ag parental 20*, CHRM1 PAM -14, CHRM1 antagonist 31, CHRM1 agonist 1 and CHO-K1 Ca antag 14.
`COc1ccc(CN(C)C(=O)c2ccc(Cl)c(S(=O)(=O)NCc3cccnc3)c2)cc1F` gave M1 PAM parental -4, M1 ag parental 5, CHRM1 PAM 3, CHRM1 antagonist -5, CHRM1 agonist -3 and CHO-K1 Ca antag -13.
COc1cccc(C(c2nnnn2C2CCCCC2)N2CCN(C/C=C/c3ccccc3)CC2)c1OC (stereo not given) was read as M1 PAM parental 1, M1 ag parental -1, CHRM1 PAM -21, CHRM1 antagonist 12, CHRM1 agonist -6 and CHO-K1 Ca antag 9.
O=C(Nc1ccc(S(=O)(=O)N2CCCC2)cc1)c1ccc(OCC2CCCO2)cc1 (stereo not given) was read as M1 PAM parental 11, M1 ag parental 8, CHRM1 PAM -3, CHRM1 antagonist 5, CHRM1 agonist -7 and CHO-K1 Ca antag -11.
`CCN(CC)CCNC(=O)c1ccc(NC(=O)c2ccc(Cl)c(S(=O)(=O)N3CCCCCC3)c2)cc1` gave M1 PAM parental 5, M1 ag parental 0, CHRM1 PAM -25, CHRM1 antagonist 100*, CHRM1 agonist -7 and CHO-K1 Ca antag -14.
`CN(C)c1ccc(/C=C(/C#N)C(=O)Nc2nc3c(s2)CCN(Cc2ccccc2)C3)cc1` gave M1 PAM parental -3, M1 ag parental 12, CHRM1 PAM -15, CHRM1 antagonist 24*, CHRM1 agonist 19* and CHO-K1 Ca antag 14.
`CCN(CC(=O)Nc1ccc(S(=O)(=O)N2CCCC2)cc1)Cc1ccccc1` gave M1 PAM parental 6, M1 ag parental 2, CHRM1 PAM -23, CHRM1 antagonist 45*, CHRM1 agonist -6 and CHO-K1 Ca antag -1.
For COc1cccc(OCc2ccc(Cn3nc(NC(=O)NCCc4ccc(OC)c(OC)c4)c4ccccc43)cc2)c1 the results were M1 PAM parental -12, M1 ag parental 0, CHRM1 PAM 13, CHRM1 antagonist -14, CHRM1 agonist 0 and CHO-K1 Ca antag -6.
CCN(CCO)C(=O)c1ccc2nc(Cc3ccc(OC)cc3)oc2c1 was read as M1 PAM parental 5, M1 ag parental 1, CHRM1 PAM 15, CHRM1 antagonist -19, CHRM1 agonist 2 and CHO-K1 Ca antag -7.
Screening Cn1ncc2c(=S)nc(Cl)[nH]c21 returned M1 PAM parental 9, M1 ag parental 1, CHRM1 PAM 9, CHRM1 antagonist 9, CHRM1 agonist 0 and CHO-K1 Ca antag -13.
CCc1cc(=O)oc2cc(C)cc(OC(C)C(=O)NC3CCN(Cc4ccccc4)CC3)c12 (stereo not given) was read as M1 PAM parental -5, M1 ag parental 0, CHRM1 PAM -7, CHRM1 antagonist 12, CHRM1 agonist 23* and CHO-K1 Ca antag -12.
Screening COc1ccc(CNc2ncnc3c2[nH]c2ccccc23)cc1 returned M1 PAM parental -11, M1 ag parental 19*, CHRM1 PAM -14, CHRM1 antagonist 37*, CHRM1 agonist 6 and CHO-K1 Ca antag 21.
Cc1ccc(C#CC[N+]2(CC#Cc3ccc(C)cc3)CCCCC2)cc1 was read as M1 PAM parental 0, M1 ag parental 0, CHRM1 PAM -27, CHRM1 antagonist 48*, CHRM1 agonist -10 and CHO-K1 Ca antag 6.
